Test results from ChEMBL document CHEMBL1961873, “Compounds: GSK PKIS; Assays: Nanosyn kinase panel” (2012).

Assays:
[1] = biological target: Sphingosine kinase 1 (Homo sapiens) (UniProt Q9NYA1); settings: at 1 µM;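 also: mean SPHK1 inhibition value reported from the GSK PKIS kinase panel screen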
[2] = biological target: T1, Sphingosine kinase 2 (Homo sapiens) (UniProt Q9NRA0); settings: at 0.1 µM
T1 sequence (whole entry): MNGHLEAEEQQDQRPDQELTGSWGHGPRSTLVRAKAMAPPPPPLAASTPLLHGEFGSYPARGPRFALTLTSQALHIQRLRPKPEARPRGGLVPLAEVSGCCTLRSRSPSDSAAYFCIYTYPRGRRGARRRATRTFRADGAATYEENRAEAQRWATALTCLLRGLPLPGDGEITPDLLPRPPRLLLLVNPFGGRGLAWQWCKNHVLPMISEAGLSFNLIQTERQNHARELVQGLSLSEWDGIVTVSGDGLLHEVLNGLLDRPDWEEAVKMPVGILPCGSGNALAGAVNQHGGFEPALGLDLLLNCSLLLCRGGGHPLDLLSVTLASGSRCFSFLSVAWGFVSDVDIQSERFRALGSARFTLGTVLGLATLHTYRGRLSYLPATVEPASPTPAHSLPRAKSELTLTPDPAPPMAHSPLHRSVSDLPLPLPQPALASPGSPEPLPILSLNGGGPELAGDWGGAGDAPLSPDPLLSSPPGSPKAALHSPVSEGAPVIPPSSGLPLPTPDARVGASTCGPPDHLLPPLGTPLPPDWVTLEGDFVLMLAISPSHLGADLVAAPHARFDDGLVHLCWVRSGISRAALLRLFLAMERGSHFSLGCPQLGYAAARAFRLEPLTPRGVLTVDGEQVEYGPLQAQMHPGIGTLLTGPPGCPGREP

[3] = biological target: T1, Sphingosine kinase 2 (Homo sapiens); settings: at 1 µM
[4] = biological target: Casein kinase II subunit alpha (Homo sapiens) (UniProt P68400); settings: at 0.1 µM
Casein kinase II subunit alpha (Homo sapiens), sequence (P68400 whole entry, looked up): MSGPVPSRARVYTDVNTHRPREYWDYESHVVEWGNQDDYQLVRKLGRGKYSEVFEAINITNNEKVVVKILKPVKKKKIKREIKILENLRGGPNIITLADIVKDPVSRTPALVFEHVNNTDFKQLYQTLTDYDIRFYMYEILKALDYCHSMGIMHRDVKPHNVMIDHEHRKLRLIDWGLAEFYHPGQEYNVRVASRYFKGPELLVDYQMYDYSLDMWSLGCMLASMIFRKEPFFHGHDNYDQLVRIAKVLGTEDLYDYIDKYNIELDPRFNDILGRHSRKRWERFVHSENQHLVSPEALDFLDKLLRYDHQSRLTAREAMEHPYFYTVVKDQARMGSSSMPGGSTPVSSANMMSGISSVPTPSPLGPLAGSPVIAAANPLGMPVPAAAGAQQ

[5] = biological target: Casein kinase II subunit alpha (Homo sapiens) (UniProt P68400); settings: at 1 µM
[6] = biological target: T2, Inhibitor of nuclear factor kappa-B kinase subunit alpha (Homo sapiens) (UniProt O15111); settings: at 0.1 µM
T2 sequence (whole entry): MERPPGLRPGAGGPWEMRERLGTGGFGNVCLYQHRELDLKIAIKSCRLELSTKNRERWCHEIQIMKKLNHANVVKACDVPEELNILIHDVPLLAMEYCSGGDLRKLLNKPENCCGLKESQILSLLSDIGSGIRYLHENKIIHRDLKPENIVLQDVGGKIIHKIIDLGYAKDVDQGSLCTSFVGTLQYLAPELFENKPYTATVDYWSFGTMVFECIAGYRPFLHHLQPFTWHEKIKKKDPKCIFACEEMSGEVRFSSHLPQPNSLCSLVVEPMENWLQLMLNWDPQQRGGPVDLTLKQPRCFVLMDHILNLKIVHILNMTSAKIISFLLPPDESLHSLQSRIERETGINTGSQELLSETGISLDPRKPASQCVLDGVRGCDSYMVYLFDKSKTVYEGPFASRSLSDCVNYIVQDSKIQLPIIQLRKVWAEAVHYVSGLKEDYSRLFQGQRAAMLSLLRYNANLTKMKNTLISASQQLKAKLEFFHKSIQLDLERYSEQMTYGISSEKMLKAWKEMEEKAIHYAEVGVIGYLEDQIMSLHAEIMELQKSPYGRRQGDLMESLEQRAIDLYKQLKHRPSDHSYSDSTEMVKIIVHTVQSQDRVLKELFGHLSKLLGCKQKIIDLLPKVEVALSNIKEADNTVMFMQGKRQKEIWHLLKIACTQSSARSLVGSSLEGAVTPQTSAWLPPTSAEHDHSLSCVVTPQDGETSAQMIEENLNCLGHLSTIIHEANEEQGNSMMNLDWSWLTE

[7] = biological target: T2, Inhibitor of nuclear factor kappa-B kinase subunit alpha (Homo sapiens); settings: at 1 µM
[8] = biological target: T3, Inhibitor of nuclear factor kappa-B kinase subunit beta (Homo sapiens) (UniProt O14920); settings: at 0.1 µM
T3 sequence (whole entry): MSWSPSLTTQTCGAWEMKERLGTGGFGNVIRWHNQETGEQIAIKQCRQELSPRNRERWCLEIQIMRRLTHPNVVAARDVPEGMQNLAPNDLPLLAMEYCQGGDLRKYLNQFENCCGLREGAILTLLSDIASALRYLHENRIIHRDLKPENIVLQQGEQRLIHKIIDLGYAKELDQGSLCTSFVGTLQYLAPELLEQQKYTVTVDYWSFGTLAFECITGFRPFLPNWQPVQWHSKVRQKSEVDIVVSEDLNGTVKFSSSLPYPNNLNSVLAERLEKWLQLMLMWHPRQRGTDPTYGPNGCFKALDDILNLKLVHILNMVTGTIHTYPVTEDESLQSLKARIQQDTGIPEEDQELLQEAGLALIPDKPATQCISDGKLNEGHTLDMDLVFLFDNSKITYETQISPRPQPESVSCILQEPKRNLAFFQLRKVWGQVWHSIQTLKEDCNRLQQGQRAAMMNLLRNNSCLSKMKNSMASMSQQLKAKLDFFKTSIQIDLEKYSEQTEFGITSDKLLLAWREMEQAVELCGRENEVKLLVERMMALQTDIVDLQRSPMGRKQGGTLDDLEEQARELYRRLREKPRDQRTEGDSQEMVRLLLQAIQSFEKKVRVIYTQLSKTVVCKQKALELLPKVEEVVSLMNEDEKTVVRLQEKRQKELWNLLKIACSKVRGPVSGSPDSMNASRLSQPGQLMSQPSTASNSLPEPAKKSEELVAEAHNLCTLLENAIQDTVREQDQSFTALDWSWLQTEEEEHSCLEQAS

[9] = biological target: T3, Inhibitor of nuclear factor kappa-B kinase subunit beta (Homo sapiens); settings: at 1 µM
[10] = biological target: T4, Inhibitor of nuclear factor kappa-B kinase subunit epsilon (Homo sapiens) (UniProt Q14164); settings: at 0.1 µM
T4 sequence (whole entry): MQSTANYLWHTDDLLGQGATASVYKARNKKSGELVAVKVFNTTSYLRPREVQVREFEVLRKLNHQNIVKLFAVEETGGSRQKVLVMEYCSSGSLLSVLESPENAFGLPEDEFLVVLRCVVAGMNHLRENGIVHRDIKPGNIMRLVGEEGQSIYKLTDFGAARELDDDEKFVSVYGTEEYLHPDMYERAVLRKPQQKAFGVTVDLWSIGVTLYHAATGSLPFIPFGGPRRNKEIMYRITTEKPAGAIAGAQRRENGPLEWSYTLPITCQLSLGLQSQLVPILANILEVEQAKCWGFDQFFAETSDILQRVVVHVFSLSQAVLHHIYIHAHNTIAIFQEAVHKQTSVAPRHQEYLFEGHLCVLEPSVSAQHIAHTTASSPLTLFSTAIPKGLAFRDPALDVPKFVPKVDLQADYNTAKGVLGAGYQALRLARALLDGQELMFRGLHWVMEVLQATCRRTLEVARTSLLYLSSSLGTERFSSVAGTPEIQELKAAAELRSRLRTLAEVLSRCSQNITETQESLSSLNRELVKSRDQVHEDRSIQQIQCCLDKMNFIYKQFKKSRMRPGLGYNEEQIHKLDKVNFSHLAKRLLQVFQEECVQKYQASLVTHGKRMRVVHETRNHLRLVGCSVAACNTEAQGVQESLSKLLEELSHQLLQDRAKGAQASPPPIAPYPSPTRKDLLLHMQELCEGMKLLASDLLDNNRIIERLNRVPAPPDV

[11] = biological target: T4, Inhibitor of nuclear factor kappa-B kinase subunit epsilon (Homo sapiens); settings: at 1 µM
[12] = biological target: T5, Serine/threonine-protein kinase Nek1 (Homo sapiens) (UniProt Q96PY6); settings: at 0.1 µM
T5 sequence (whole entry): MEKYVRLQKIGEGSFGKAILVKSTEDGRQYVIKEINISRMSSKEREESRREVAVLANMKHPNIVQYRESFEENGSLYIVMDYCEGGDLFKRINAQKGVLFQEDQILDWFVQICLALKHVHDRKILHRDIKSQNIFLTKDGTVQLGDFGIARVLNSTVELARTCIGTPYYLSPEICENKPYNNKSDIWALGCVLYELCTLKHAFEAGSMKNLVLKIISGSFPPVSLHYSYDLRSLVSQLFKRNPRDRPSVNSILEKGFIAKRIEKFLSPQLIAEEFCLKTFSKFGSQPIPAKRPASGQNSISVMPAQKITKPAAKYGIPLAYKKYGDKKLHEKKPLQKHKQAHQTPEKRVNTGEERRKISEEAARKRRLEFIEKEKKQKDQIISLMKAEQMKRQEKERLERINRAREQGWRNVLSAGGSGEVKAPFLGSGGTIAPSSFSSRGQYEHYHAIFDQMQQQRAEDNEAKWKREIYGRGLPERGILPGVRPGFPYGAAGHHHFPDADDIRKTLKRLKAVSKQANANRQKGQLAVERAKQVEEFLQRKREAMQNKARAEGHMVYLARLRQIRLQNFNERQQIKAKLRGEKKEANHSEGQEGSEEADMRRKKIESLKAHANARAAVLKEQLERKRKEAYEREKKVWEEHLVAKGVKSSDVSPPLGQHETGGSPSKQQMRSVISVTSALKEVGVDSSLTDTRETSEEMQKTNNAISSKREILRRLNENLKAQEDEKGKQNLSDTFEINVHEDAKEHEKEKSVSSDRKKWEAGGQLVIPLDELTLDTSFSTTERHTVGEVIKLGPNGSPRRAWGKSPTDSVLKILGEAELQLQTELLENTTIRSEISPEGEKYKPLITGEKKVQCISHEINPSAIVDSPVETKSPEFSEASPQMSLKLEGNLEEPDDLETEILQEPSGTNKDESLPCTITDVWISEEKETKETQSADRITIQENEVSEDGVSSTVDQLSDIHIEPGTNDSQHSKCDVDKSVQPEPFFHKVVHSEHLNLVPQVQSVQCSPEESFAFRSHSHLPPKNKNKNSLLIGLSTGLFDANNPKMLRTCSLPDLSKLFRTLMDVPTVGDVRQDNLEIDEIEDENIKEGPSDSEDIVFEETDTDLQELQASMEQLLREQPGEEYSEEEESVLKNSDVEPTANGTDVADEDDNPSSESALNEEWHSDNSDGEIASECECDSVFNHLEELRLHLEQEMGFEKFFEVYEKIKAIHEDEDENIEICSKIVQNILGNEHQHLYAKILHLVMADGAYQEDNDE

[13] = biological target: T5, Serine/threonine-protein kinase Nek1 (Homo sapiens); settings: at 1 µM
[14] = biological target: T6, Serine/threonine-protein kinase Nek2 (Homo sapiens) (UniProt P51955); settings: at 0.1 µM
T6 sequence (whole entry): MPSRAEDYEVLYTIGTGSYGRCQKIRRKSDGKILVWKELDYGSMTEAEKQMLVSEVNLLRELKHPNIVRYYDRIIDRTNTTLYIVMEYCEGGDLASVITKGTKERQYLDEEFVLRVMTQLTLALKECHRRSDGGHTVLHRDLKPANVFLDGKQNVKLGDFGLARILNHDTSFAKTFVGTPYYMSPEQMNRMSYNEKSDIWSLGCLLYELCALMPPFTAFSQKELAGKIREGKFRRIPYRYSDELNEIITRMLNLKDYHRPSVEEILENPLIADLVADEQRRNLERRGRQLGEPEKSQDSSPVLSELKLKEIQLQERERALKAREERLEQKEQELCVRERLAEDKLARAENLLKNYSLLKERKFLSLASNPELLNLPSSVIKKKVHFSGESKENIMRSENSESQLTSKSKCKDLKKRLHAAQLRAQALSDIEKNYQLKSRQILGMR

[15] = biological target: T6, Serine/threonine-protein kinase Nek2 (Homo sapiens); settings: at 1 µM
[16] = biological target: Serine/threonine-protein kinase Nek6 (Homo sapiens) (UniProt Q9HC98); settings: at 0.1 µM
Serine/threonine-protein kinase Nek6 (Homo sapiens), sequence (Q9HC98 whole entry): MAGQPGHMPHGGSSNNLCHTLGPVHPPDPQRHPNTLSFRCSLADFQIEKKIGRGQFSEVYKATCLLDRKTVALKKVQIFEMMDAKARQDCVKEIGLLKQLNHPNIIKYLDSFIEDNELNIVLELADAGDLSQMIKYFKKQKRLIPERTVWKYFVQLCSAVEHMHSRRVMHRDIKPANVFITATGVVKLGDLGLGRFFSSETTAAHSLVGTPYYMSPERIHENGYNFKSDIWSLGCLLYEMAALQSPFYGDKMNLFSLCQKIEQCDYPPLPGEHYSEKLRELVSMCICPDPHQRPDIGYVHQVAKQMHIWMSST

[17] = biological target: Serine/threonine-protein kinase Nek6 (Homo sapiens) (UniProt Q9HC98); settings: at 1 µM
[18] = biological target: Serine/threonine-protein kinase Nek7 (Homo sapiens) (UniProt Q8TDX7); settings: at 0.1 µM
Serine/threonine-protein kinase Nek7 (Homo sapiens), sequence (Q8TDX7 whole entry, looked up): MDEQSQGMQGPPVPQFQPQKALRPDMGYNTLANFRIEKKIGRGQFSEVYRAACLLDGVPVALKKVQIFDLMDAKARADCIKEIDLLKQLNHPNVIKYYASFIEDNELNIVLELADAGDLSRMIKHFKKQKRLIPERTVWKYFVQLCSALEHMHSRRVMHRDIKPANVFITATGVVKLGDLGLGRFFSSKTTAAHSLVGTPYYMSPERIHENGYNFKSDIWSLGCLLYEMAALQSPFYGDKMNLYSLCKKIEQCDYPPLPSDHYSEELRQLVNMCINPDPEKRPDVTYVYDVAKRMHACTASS

[19] = biological target: Serine/threonine-protein kinase Nek7 (Homo sapiens) (UniProt Q8TDX7); settings: at 1 µM
[20] = biological target: T7, Serine/threonine-protein kinase Nek9 (Homo sapiens) (UniProt Q8TD19); settings: at 0.1 µM;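 also: reported value is the mean percent inhibition of NEK9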
T7 sequence (whole entry): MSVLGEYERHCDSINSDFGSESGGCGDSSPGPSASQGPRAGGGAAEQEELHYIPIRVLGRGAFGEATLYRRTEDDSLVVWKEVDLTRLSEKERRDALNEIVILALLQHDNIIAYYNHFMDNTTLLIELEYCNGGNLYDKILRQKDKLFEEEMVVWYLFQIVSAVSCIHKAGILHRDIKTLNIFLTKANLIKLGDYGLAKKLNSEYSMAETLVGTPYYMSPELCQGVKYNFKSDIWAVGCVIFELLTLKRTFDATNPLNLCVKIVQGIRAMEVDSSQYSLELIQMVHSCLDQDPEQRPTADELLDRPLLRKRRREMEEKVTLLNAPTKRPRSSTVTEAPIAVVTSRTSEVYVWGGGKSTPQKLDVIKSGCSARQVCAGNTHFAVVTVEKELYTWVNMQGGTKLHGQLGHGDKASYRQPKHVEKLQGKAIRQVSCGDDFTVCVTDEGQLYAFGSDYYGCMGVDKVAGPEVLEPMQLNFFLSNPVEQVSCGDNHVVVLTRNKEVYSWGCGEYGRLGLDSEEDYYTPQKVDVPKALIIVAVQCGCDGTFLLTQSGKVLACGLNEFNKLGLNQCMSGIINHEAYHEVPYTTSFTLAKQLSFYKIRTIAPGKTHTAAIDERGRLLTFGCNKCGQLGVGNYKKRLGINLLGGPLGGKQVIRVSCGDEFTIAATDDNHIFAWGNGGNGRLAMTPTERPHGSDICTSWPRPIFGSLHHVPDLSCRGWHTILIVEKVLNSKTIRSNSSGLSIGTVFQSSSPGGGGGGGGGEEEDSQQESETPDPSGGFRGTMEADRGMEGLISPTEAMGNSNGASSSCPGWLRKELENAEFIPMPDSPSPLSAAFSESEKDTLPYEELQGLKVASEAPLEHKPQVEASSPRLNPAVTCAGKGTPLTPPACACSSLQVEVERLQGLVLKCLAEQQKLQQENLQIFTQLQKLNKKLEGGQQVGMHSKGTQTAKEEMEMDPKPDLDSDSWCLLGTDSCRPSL

Sphingosine kinase 1 (Homo sapiens), sequence (Q9NYA1 whole entry): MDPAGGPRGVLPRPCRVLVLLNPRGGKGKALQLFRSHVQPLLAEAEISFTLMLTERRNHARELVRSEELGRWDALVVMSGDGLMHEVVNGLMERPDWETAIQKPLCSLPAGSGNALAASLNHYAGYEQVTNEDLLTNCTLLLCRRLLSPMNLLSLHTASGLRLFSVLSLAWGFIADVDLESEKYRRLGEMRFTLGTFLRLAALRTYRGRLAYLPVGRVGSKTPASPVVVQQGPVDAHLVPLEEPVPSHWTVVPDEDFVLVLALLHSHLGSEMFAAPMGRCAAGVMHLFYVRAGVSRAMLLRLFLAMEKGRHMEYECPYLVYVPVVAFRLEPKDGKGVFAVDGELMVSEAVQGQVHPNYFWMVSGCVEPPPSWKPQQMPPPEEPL

Question: What does the source list for `COc1cc2ncnc(Nc3ccc(C)c(O)c3)c2cc1OC`?
Answer: inhibition [1]: -3.1%; inhibition [2]: -0.83%; inhibition [3]: 0.12%; inhibition [4]: 2.65%; inhibition [5]: 6.37%; inhibition [6]: 7.19%; inhibition [7]: 11.6%; inhibition [8]: 6.42%; inhibition [9]: 6.01%; inhibition [10]: 5.22%; inhibition [11]: 6.95%; inhibition [12]: 3.4%; inhibition [13]: 5.46%; inhibition [14]: 5.78%; inhibition [15]: 7.02%; inhibition [16]: 3.27%; inhibition [17]: 4.18%; inhibition [18]: 4.88%; inhibition [19]: 4.92%; inhibition [20]: 6.41%
